DSG3 Ab inh = blocks pemphigus antibody binding to human desmoglein-3 | DSG3-coupled beads, scFv-anti-DSG3-GFP binding, flow cytometry; active compounds read low | binding (percent of control), % at 10 µM | actives 0.48% (n = 310,000) | P32926;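 active means binding more than 3 SD below its plate's average and above zero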;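 further: hits lower antibody fragment binding to DSG3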
MsrA inhibitor = inhibitors of bovine MsrA; purified bovine MsrA, absorbance read-out; inhibition, % at 15.5 µM; actives 0.75% (n = 360,000);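 further: 0% = vehicle wells with enzyme and 100% = reference inhibitor wells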
rCAG binder = binds r(CAG) RNA repeats. r(CAG) RNA repeat, TO-PRO-1 dye displacement fluorescence. inhibition, % at 3 µM. actives 1.3% (n = 370,000). AID 651821;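 active means inhibition above the plate cutoff, the mean of all test compounds on that plate plus 3 SD, cut at about 35% in these data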;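 further: 0% = DMSO alone and 100% = 100 µM mitoxantrone as full dye displacement; higher means more dye released from RNA so lower well fluorescence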
MsrA act = bovine methionine sulfoxide reductase A activation | purified bovine MsrA, absorbance read-out | activation, % at 10.6 µM | actives 0.3% (n = 360,000) | AID 602163; in the data active means activation above about 7.5%;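 further: 0% = vehicle and 100% = reference activator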
DAGLB inh = diacylglycerol lipase beta (human) inhibition. Q8NCG7. HEK293T DAGLB membrane lysate, EnzChek fluorogenic substrate. inhibition, % at 5.17 µM. actives 0.059% (n = 340,000). AID 504411; in the data active means inhibition above about 34%;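 further: 0% = enzyme with vehicle and 100% = wells lacking enzyme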
Target sequence (Q8NCG7 whole entry, looked up): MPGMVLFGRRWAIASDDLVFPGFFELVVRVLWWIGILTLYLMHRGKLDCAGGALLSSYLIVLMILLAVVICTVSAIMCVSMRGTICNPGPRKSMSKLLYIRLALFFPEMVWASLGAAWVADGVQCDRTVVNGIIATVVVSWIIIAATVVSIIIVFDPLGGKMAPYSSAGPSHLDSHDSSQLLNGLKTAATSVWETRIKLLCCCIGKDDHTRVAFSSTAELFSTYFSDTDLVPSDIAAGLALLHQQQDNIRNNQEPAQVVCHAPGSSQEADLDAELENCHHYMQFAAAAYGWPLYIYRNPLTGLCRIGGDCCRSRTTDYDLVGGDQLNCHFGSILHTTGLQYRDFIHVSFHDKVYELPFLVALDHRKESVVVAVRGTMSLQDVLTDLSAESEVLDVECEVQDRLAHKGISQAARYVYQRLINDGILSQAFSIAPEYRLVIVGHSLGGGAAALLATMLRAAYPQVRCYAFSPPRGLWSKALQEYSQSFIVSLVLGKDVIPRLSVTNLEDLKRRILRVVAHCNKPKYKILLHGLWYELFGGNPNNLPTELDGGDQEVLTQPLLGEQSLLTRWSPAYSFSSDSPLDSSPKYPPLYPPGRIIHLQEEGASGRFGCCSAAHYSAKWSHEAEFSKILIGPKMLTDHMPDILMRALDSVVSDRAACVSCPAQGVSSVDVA
NadD inh = inhibitors of Staphylococcus aureus NadD; actives 0.78% (n = 360,000); purified NadD enzyme, colorimetric absorbance read-out; inhibition, % at 20 µM; AID 602399; in the data active means inhibition above about 26%
MsrA conf = bovine MsrA inhibition, confirmed | purified bovine MsrA, absorbance read-out | inhibition, % at 15.5 µM | shares compounds with MsrA inhibitor | actives 41% (n = 2,300);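 further: coupled to thioredoxin reductase with NADPH and selenocystamine and DMSO as substrate; 0% = vehicle only and 100% = full effect of reference inhibitor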
* marks the source's active call; other numbers are inactive results. In the library only some 3.2% were active in any assay of this set; here they are far more common. Unless noted, no stated cut-off is given here; in the data, active means inhibition above about 4.5%; inactive means the rest.

Screening CCCCN=C(N)NC(=O)OCc1ccccc1 returned rCAG binder -2.
`Oc1ccc(/C=N/NC(=S)Nc2cccnc2)cc1` gave DSG3 Ab inh 101, MsrA inhibitor 7.9*, rCAG binder 1, MsrA act -2, DAGLB inh 4, NadD inh -5 and MsrA conf 6.2*.
For O=C(OC12CCCN(C1)/C(=C/c1ccncc1)C2)c1ccco1 (stereo unspecified) the results were rCAG binder 3.
`Cc1ccsc1/C=N/n1c(C2CCCCC2)n[nH]c1=S` gave DSG3 Ab inh 108, MsrA inhibitor 11*, rCAG binder 4, MsrA act -4, DAGLB inh -5, NadD inh -2 and MsrA conf 6.1*.
`C=CCOC/C=C/C#CCN(Cc1ccc(OC)cc1OC)C(=O)Nc1ccccc1` gave rCAG binder -1.
Cc1cccc(C)c1NC(=O)C(c1ccccc1)n1c(=O)c(-c2ccccc2)nc2ccccc21 (stereo unspecified) was read as MsrA inhibitor 3 and rCAG binder 7.
COC(=O)c1ccc(NC(=O)CCc2nnc3ccc(N4CCC5(CC4)OCCO5)nn23)cc1 was read as MsrA inhibitor 0, rCAG binder -7, MsrA act -1, DAGLB inh 1 and NadD inh -1.
COCCCN1C(=O)[C@H](CC(=O)NCc2ccc(OC)c(OC)c2)[C@]2(C(=O)OC)CCCCC=C12 was read as rCAG binder 2.
`Cc1ccc(-c2n[nH]c(=S)n2/N=C/c2sccc2C)cc1` gave DSG3 Ab inh 110, MsrA inhibitor 4.7*, rCAG binder 20, MsrA act 1, DAGLB inh -1, NadD inh 4 and MsrA conf 3.
O=C(c1cc(C2CCCCN2C(=O)CCCc2ccccc2)on1)N1CCOCC1 (stereo unspecified) was read as MsrA inhibitor 0, rCAG binder -4, MsrA act 0 and NadD inh 4.
COC(=O)COc1ccc2oc(=O)cc(-c3cc4ccccc4o3)c2c1 was read as DSG3 Ab inh 95, MsrA inhibitor 15*, rCAG binder 7, MsrA act -3, DAGLB inh -3, NadD inh -2 and MsrA conf 24*.
`Cc1cc(OCCOCCNCc2ccccc2)ccc1C(C)C` gave DSG3 Ab inh 133, MsrA inhibitor -1, rCAG binder -10, MsrA act -3, DAGLB inh 1 and NadD inh -6.
Screening Cc1ccc(Nc2ccc([N+](=O)[O-])nc2[N+](=O)[O-])cc1 returned DSG3 Ab inh 104, MsrA inhibitor 5.3*, rCAG binder 1, MsrA act -7, DAGLB inh 3, NadD inh -5 and MsrA conf 5.0*.
For Cc1nn(-c2ccccc2)c(N2CCCCC2)c1/C=N/NC(=O)c1ccncc1 the results were DSG3 Ab inh 83, MsrA inhibitor 1, rCAG binder -3, MsrA act -1, DAGLB inh -1 and NadD inh 1.
Screening Cc1nnc(N/N=C/c2ccc(-c3ccccc3F)o2)n1N returned DSG3 Ab inh 88, MsrA inhibitor 6.1*, rCAG binder 1, MsrA act 1, DAGLB inh 0, NadD inh 2 and MsrA conf 6.0*.
`Cc1cccn2c(=O)c3cc(S(=O)(=O)c4ccccc4)c(=N)n(Cc4ccco4)c3nc12` gave DSG3 Ab inh 96, MsrA inhibitor 0, rCAG binder 4, MsrA act -15, DAGLB inh -4 and NadD inh 2.
COc1ccc(/C=N/n2c(C3CCCCC3)n[nH]c2=S)c(OC)c1 was read as DSG3 Ab inh 98, MsrA inhibitor 8.8*, rCAG binder 3, MsrA act 1, DAGLB inh -2, NadD inh 6 and MsrA conf 8.6*.

Compound activity from PubChem.
